# According to article PMC7862700, “An all-to-all approach to the identification of sequence-specific readers for epigenetic DNA modifications on cytosine”:
# Experiments:
# Assay in all cases: DAPPL (digital affinity profiling via proximity ligation, sequencing); 10 mM Tris-HCl pH 7.5, 50 mM NaCl, 1 mM DTT, 4% glycerol, room temperature, 30 min; GST-TFs on glutathione beads, 16-mer random dsDNA library, 0.1% formaldehyde crosslink after washing; high values mean tight binding
# Settings in all cases: protein: recombinant; tags: N-terminal GST; dsDNA, one strand shown
# [1] = target: T1, FEV (Homo sapiens, UniProt Q99581 1-238)
# T1 sequence: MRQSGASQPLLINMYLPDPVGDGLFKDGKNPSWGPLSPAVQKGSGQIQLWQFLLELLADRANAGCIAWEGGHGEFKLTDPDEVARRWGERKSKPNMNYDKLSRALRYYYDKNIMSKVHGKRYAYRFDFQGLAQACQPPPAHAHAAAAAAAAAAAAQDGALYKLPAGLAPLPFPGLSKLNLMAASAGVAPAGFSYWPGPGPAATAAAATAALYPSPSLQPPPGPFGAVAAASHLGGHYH
# Procedure, shortened: (§1)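 Binding signal is each hexamer's read frequency for a factor divided by its frequency in the tag-only sample. The factors were GST-fused human transcription factors from yeast, captured on glutathione beads, DNA-barcoded and pooled with that sample. Pools were incubated with 200 nmole of a random double-stranded 16-mer DNA library in Tris/NaCl/DTT/glycerol buffer at room temperature for 30 min, then washed, crosslinked with 0.1% formaldehyde, proximity-ligated with BsaI/T4 ligase (1 h, 37 °C), PCR-amplified and sequenced on an Illumina NextSeq500.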
# [2] = target: ETV5 (Homo sapiens, UniProt P41161 1-510)
# Sequence of ETV5 (P41161 whole entry): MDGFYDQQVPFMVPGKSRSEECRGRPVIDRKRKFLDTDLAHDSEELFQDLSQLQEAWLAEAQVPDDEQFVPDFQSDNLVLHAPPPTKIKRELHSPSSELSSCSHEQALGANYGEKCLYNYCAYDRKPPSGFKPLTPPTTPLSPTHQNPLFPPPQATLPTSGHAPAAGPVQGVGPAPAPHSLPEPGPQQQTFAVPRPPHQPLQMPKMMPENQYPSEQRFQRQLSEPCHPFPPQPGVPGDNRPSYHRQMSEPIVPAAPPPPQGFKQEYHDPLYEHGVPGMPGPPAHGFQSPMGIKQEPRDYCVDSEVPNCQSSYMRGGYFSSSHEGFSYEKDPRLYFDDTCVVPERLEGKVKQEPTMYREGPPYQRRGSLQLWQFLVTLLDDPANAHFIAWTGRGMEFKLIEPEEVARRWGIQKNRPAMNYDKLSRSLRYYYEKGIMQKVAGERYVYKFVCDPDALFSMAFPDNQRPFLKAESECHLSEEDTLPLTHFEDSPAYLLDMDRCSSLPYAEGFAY
# Procedure, shortened: as §1
# [3] = target: T2, SPIC (Homo sapiens, UniProt Q8N5J4 1-248)
# T2 sequence: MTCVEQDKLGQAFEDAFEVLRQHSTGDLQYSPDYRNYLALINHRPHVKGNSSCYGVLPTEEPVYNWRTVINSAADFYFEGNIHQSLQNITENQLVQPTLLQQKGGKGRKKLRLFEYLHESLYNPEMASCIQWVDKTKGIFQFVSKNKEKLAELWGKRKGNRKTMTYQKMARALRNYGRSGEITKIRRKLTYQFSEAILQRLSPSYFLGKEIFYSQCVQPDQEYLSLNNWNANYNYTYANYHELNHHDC
# Procedure, shortened: as §1
# [4] = target: ELF4 (Homo sapiens, UniProt Q99607 1-663)
# Sequence of ELF4 (Q99607 whole entry): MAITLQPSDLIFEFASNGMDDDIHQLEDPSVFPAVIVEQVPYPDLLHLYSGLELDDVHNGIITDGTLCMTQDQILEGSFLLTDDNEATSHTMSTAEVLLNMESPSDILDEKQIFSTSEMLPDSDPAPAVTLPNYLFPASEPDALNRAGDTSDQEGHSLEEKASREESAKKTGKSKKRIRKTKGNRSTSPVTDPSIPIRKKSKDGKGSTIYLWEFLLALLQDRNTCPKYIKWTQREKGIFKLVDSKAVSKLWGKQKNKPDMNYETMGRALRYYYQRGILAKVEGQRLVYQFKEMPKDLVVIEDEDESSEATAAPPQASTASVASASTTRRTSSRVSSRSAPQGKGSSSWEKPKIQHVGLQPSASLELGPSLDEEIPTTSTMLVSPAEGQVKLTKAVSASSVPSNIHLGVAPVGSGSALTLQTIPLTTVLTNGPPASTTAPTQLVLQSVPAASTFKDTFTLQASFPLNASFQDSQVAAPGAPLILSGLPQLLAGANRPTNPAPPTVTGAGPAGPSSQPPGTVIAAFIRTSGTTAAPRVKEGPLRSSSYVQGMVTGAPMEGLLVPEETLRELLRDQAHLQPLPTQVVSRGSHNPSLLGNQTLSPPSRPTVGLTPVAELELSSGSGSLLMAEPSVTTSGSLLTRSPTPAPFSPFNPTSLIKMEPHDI
# Procedure, shortened: as §1
# [5] = target: T3, ELK4 (Homo sapiens, UniProt P28324-2 1-405)
# T3 sequence: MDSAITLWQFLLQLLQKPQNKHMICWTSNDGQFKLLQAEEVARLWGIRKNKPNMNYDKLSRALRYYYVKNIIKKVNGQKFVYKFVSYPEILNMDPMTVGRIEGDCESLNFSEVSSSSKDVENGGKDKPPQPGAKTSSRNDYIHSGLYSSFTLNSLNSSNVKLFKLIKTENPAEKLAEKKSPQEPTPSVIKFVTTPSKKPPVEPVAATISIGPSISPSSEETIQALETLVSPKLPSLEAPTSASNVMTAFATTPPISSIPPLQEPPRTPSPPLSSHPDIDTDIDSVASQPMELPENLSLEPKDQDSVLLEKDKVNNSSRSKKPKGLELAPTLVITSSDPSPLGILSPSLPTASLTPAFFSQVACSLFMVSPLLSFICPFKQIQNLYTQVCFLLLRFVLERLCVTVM
# Procedure, shortened: as §1
# [6] = target: T4, ETV2 (Homo sapiens, UniProt O00321 1-342)
# T4 sequence: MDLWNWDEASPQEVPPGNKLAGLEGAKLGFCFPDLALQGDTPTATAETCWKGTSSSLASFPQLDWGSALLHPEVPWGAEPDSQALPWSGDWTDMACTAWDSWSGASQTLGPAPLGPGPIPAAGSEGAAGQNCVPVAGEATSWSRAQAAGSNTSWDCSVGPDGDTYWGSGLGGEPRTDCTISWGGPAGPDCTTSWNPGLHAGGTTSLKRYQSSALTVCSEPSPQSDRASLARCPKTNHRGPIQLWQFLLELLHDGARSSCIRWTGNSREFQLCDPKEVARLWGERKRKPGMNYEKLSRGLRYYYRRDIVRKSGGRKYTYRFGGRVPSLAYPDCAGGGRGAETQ
# Procedure, shortened: as §1
# [7] = target: T5, ELF3 (Homo sapiens, UniProt P78545 1-371)
# T5 sequence: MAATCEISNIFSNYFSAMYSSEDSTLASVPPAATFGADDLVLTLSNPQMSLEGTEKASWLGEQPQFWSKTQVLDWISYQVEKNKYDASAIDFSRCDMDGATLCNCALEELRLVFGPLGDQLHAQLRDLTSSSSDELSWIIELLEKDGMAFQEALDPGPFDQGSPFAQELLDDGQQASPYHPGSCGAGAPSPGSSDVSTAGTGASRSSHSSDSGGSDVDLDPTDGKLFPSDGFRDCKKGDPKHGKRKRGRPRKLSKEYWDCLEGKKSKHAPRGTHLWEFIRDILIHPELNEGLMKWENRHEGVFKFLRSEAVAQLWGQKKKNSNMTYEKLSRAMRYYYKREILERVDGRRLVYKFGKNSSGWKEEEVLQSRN
# Procedure, shortened: as §1
# [8] = target: CRX (Homo sapiens, UniProt O43186 1-299)
# Sequence of CRX (O43186 whole entry): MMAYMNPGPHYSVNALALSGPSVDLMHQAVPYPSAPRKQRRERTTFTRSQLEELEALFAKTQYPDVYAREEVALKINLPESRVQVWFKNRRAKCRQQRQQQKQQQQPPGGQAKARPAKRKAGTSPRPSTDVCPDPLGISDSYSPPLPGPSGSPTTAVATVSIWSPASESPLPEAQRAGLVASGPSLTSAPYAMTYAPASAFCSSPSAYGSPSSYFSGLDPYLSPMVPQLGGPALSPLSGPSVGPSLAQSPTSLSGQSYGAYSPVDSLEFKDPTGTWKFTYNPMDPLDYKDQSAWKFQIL
# Procedure, shortened: as §1
# [9] = target: ETV1 (Homo sapiens, UniProt P50549 1-477)
# Sequence of ETV1 (P50549 whole entry): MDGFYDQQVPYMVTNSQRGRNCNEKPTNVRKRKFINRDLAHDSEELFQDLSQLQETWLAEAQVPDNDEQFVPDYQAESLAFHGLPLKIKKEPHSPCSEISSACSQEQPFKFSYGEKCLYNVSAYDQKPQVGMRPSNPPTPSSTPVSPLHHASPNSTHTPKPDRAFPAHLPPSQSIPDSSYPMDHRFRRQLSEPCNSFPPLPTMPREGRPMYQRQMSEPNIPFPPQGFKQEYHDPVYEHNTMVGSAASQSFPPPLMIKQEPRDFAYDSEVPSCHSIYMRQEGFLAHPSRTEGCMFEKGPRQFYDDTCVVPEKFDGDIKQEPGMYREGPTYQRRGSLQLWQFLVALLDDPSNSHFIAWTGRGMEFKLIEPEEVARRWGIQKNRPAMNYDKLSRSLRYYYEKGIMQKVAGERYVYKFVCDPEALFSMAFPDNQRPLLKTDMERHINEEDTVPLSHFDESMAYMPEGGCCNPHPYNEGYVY
# Procedure, shortened: as §1
# [10] = target: T6, ERF (Homo sapiens, UniProt P50548 1-548)
# T6 sequence: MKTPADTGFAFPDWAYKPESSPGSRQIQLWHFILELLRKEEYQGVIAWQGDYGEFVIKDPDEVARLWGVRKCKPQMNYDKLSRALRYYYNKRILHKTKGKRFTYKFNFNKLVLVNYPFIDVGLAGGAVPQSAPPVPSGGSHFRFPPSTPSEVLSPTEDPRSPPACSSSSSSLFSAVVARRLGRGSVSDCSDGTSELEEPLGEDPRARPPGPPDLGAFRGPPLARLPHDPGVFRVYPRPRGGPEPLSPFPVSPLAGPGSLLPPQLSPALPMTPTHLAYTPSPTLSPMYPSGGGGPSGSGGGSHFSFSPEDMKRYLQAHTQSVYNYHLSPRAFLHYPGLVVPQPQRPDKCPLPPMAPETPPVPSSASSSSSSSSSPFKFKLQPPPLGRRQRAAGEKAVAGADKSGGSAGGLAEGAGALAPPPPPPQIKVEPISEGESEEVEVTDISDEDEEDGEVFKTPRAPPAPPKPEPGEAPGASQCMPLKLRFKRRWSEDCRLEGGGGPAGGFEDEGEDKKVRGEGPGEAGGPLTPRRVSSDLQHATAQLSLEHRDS
# Procedure, shortened: as §1
# [11] = target: T7, ETV3L (Homo sapiens, UniProt Q6ZN32 1-361)
# T7 sequence: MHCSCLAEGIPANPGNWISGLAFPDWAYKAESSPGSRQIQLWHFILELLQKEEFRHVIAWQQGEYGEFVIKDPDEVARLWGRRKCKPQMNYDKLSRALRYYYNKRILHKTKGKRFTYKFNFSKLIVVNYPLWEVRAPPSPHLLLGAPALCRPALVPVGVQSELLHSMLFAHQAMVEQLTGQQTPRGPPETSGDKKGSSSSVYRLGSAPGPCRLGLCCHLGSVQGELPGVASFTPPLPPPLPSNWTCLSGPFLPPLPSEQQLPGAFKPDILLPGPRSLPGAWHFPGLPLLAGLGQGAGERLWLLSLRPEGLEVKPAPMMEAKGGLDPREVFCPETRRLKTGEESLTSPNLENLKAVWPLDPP
# Procedure, shortened: as §1
# [12] = target: T8, ETS2 (Homo sapiens, UniProt P15036 1-469)
# T8 sequence: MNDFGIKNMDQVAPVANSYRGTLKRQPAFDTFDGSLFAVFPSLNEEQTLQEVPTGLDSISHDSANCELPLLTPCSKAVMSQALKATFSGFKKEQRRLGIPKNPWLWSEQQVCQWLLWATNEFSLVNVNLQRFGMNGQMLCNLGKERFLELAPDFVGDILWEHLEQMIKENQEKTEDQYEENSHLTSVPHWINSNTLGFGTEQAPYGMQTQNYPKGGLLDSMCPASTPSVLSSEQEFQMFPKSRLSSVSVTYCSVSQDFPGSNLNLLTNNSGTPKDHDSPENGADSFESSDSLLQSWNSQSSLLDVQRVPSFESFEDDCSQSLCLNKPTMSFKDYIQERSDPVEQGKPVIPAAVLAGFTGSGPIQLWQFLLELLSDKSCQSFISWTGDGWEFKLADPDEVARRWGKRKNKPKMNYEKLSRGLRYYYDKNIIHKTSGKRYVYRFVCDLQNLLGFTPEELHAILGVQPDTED
# Procedure, shortened: as §1
# [13] = target: T9, SPDEF (Homo sapiens, UniProt O95238 1-335)
# T9 sequence: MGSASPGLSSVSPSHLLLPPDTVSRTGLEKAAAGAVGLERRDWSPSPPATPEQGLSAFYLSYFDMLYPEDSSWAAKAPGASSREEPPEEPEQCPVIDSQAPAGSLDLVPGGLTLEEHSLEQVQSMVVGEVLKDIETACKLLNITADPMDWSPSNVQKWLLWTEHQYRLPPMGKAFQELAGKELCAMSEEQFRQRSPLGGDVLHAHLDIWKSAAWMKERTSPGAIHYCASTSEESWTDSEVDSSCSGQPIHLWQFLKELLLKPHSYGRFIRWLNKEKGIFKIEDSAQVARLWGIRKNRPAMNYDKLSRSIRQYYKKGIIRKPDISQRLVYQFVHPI
# Procedure, shortened: as §1
# [14] = target: T10, ETV7 (Homo sapiens, UniProt Q9Y603 1-341)
# T10 sequence: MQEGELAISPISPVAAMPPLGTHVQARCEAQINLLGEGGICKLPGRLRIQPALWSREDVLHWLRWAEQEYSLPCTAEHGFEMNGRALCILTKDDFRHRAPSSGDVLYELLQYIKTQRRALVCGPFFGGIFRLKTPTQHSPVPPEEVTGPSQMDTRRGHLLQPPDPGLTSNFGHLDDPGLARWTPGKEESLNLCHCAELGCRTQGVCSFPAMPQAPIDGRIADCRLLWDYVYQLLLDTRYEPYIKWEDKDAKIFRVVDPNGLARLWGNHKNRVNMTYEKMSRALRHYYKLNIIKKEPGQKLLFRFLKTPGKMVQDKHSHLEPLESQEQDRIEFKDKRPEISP
# Procedure, shortened: as §1
# [15] = target: T11, ELF5 (Homo sapiens, UniProt Q9UKW6-2 1-255)
# T11 sequence: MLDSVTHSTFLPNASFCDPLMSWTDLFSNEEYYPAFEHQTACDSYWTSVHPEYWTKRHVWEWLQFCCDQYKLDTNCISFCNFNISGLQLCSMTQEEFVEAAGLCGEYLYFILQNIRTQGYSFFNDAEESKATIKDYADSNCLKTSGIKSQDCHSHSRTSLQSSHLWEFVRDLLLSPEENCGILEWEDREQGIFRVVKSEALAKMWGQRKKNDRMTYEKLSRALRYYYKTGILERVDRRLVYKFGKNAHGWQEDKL
# Procedure, shortened: as §1
# [16] = target: T12, ETV3 (Homo sapiens, UniProt P41162-2 1-143)
# T12 sequence: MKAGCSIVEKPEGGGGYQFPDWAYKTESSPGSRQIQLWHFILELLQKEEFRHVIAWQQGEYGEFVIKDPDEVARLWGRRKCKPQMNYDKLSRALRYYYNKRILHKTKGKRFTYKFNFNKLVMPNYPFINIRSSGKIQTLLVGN
# Procedure, shortened: as §1
# [17] = target: ETV6 (Homo sapiens, UniProt P41212 1-452)
# Sequence of ETV6 (P41212 whole entry): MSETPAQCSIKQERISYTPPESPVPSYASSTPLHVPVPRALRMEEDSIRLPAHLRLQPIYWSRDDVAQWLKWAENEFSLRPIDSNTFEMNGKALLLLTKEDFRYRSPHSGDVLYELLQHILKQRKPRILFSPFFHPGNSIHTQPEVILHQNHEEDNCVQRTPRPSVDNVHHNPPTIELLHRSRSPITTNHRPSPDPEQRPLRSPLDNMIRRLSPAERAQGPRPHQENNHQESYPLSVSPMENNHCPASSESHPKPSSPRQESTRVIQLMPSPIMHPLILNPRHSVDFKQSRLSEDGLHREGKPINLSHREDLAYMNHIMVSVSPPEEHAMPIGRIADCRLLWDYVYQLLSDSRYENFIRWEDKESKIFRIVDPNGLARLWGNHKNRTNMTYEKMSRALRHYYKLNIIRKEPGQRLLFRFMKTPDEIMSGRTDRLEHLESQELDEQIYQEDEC
# Procedure, shortened: as §1
sequence,measurement,setting,value
TCATGC,binding signal,[1],"1.14 fold enrichment (6-mer frequency, TF over GST control)"
same,binding signal,[2],"1.09 fold enrichment (6-mer frequency, TF over GST control)"
same,binding signal,[3],"1.11 fold enrichment (6-mer frequency, TF over GST control)"
same,binding signal,[4],"1.18 fold enrichment (6-mer frequency, TF over GST control)"
same,binding signal,[5],"1.27 fold enrichment (6-mer frequency, TF over GST control)"
same,binding signal,[6],"1.31 fold enrichment (6-mer frequency, TF over GST control)"
same,binding signal,[7],"1.18 fold enrichment (6-mer frequency, TF over GST control)"
same,binding signal,[8],"1.03 fold enrichment (6-mer frequency, TF over GST control)"
same,binding signal,[9],"1.17 fold enrichment (6-mer frequency, TF over GST control)"
same,binding signal,[10],"1.13 fold enrichment (6-mer frequency, TF over GST control)"
same,binding signal,[11],"1.12 fold enrichment (6-mer frequency, TF over GST control)"
same,binding signal,[12],"1.13 fold enrichment (6-mer frequency, TF over GST control)"
same,binding signal,[13],"1.18 fold enrichment (6-mer frequency, TF over GST control)"
same,binding signal,[14],"1.17 fold enrichment (6-mer frequency, TF over GST control)"
same,binding signal,[15],"1.07 fold enrichment (6-mer frequency, TF over GST control)"
same,binding signal,[16],"1.18 fold enrichment (6-mer frequency, TF over GST control)"
same,binding signal,[17],"1.11 fold enrichment (6-mer frequency, TF over GST control)"
